The record followed here is article PMC12136788.

B1: ENSG00000136451:be:win_1501|CDS_3pUTR|ENSG00000136451|bound_else_gene|NA|bound_elsewhere_windowed (ssRNA)
RNA: GGGAGUUCUACAGUCCGACGAUCGCAAUGAGACCUGUAGAGAGCAUGCCUUUCUUGCCCCAAGCUUUGCCUACAUCACCGCCUUGGUAAACAGUAUUAUAAAAUCAAAAUAUGGGUAAAAGUAAAUAUUUACCAGCAACUUAACAACAGAGGAUUGAGCAUCA
B2: chr8:41262032:41262394:-|3pUTR|ENSG00000104332|msi1|total|mutant (ssRNA)
RNA: GGGAGUUCUACAGUCCGACGAUCGGCCGUUCUGACCUGUUGCCAGCAGAUACACAGGACAUGGAUGAAAUUCCCGUUUCCUCCCGUUUCUUCCUGCCGUACUCCUCUUUCCGAUCCUAAGUCUCUUACAAAAGCUUUGAAUACCAACAGAGGAUUGAGCAUCA
B3: chr1:6522505:6522606:-|3pUTR|ENSG00000162408|msi1|FALSE|unique (ssRNA)
RNA: GGGAGUUCUACAGUCCGACGAUCCUGGGAUUACAGGCGUGAGCCACUGCGCCUGGCCUGAAGCUAUUCUUUACAAAAGCUCUUAGUUUUUGUUUGUUUGUUUGUUUUUUUCUUUUGCGACGGACUCUCUGUCGCCAAGGCUGGCAACAGAGGAUUGAGCAUCA
B4: chr12:95077336:95077437:-|3pUTR|ENSG00000180263|msi1|FALSE|unique (ssRNA)
RNA: GGGAGUUCUACAGUCCGACGAUCUCCUCAUUGACCCAUCCGCAUCUCUGUUUAUCCAAGACUUCUCUGUGAUAGCUGACCCUUAGUCUUUCUCUCCCCUAUUCCUCCAGACUAGAUCCUGUCUCCUUCCUGCAGCCCCGACACCAACAGAGGAUUGAGCAUCA
B5: chr2:121605696:121605828:-|CDS|ENSG00000074054|unk|total|mutant (ssRNA)
RNA: GGGAGUUCUACAGUCCGACGAUCGACCGACUAUUUCUCAGACAAACAGAAGUCUGCUGACCUUGAGCAUGACCAGACCAUGUCCGAUAAACUUGUGGAUGGACUUGCUACCUCUUGGGUGAACUCCCGCAAUUACAAGGUAAGCAACAGAGGAUUGAGCAUCA
B6: chr10:24583932:24584033:-|3pUTR|ENSG00000107863|unk|total|mutant (ssRNA)
RNA: GGGAGUUCUACAGUCCGACGAUCAACAAAAGUGCCUCAUCAUAAAAAUACAGUUGGUUUUCCGGGUGCCAUAUUGUUAAAAUCCGAUAACUUACUUACAUUGAAUAAACGAAUGCGUUUUAUUGGUAACAGAUAUCAUUACAUCAACAGAGGAUUGAGCAUCA
B7: chr5:171862525:171862626:-|3pUTR|ENSG00000072803|msi1|FALSE|unique (ssRNA)
RNA: GGGAGUUCUACAGUCCGACGAUCGACAGUGCAUGGAAAGGACGUUGGCAUCCAAUUGGCACUCCUUCUCCCUUAUUCAAUAUUAGGUUUGAUUUGCCCUUCGCCAUUGUUUCCAAAGAUCAAGGAAUGUCAAUAACAUUUUAACAACAGAGGAUUGAGCAUCA
B8: chr7:56101660:56101848:-|3pUTR|ENSG00000106153|msi1|FALSE|unique (ssRNA)
RNA: GGGAGUUCUACAGUCCGACGAUCUGGAGAGAUGGAAAAUCAGCUCUCAUAACUAAGUUAAUUUAGUAUAAAAAUAGAAUUGAUAGUGAGGGUAUAAAGUGUAACCAUCAGUUAAACCUCUCCUGUCAUUCCUGGCUUCCUUGCCAACAGAGGAUUGAGCAUCA
B9: chr7:101137467:101137738:+|3pUTR|ENSG00000106366|msi1|FALSE|unique (ssRNA)
RNA: GGGAGUUCUACAGUCCGACGAUCGUUAAAAGAUGGUAAACCAGAUCUGUCUCCAAGACCUUGGCCUCUCCUUGGAGGACCUUUAGGUCAAACUCCCUAGUCUCCACCUGAGACCCUGGGAGAGAAGUUUGAAGCACAACUCCCCAACAGAGGAUUGAGCAUCA
B10: chr14:74942539:74942640:-|3pUTR|ENSG00000119630|msi1|total|mutant (ssRNA)
RNA: GGGAGUUCUACAGUCCGACGAUCGUGUAUUUAUUACCGUCACACUCUUCAGUGACUCCUGCUGGUACCUGCCCUCUAUUUAUCCGCCAACUGUUUCCCUGCUGAAUGCCUCGCUCCCUUCAAGACGAGGGGCAGGGAAGGACACAACAGAGGAUUGAGCAUCA
B11: chr1:151048051:151048152:+|CDS|ENSG00000143443|unk|FALSE|unique (ssRNA)
RNA: GGGAGUUCUACAGUCCGACGAUCGACCGCCUGGCUGGACCAGCGGCUGCCGAGCUCUUGGCCGCCACGGUGUCCACCGGCUUUAGCCGGUCGUCCGCCAUUAACGAGGAGGAUGGGUCUUCAGAAGAGGGGGUUGUGAUUAAUCAACAGAGGAUUGAGCAUCA
B12: chrX:65741840:65741941:+|3pUTR|ENSG00000147065|msi1|total|mutant (ssRNA)
RNA: GGGAGUUCUACAGUCCGACGAUCAAAUUGUUUUUGGAGGGGUUUAUGCUCAAUCCAUGUUCUAUUUCAGUGCCAAUAAAAUUCCGGAAGACUUCACAGUGACUCAAUCGUUCUUUGUGGUAUGAGUGGGCCGCUGUAAGAUAUCAACAGAGGAUUGAGCAUCA
B13: chr12:106067485:106067586:-|CDS|ENSG00000074590|msi1|FALSE|unique (ssRNA)
RNA: GGGAGUUCUACAGUCCGACGAUCCCUGAAGAAGCGAAGCAACAGCGAGCAUCGCUCUCACAGCACUGGCUUCAUUGAAGGUGUAGUUGGUCCUGCCUUACCCUCUACUUUCAAGAUGGAGCAGGACUUGUGCAGGACUGGCGUCAACAGAGGAUUGAGCAUCA
B14: chr20:53567570:53567671:-|3pUTR|ENSG00000171940|unk|FALSE|unique (ssRNA)
RNA: GGGAGUUCUACAGUCCGACGAUCUCACAAGCUGAGCCAUAUGUACAUAAUCUAGAUUUUGUUUUCAUAGUUUUGCACUUUUAUAGCCUAUUUUUGAAGAUUAACACAUUUGCAAGAUGAUUGACUCAAUCUUUGCCUAAUCCACAACAGAGGAUUGAGCAUCA
B15: chr4:168926953:168927063:+|3pUTR|ENSG00000129116|msi1_unk|FALSE|overlapping (ssRNA)
RNA: GGGAGUUCUACAGUCCGACGAUCCAAAAGAGUUUUCUAACAAGGUUAAUACCUUAGUUCUUAACAUUUUUUUUCUUUAUGUGUAGUGUUUUCAUGCUACCUUGGUAGGAAACUUAUUUACAAACCAUAUUAAAAGGCUAAUUUCAACAGAGGAUUGAGCAUCA
B16: chrX:131089436:131089558:+|3pUTR|ENSG00000147256|unk|FALSE|unique (ssRNA)
RNA: GGGAGUUCUACAGUCCGACGAUCGGGAAACCUCAAGUGUAGGUCUAAUUAGUGUUUCUGGGAUCCAAAGUUAGAGGAAAAUUUAGAUUUUAUUGCCUGGAUCUGCUUUAAAGACAAUUGGUGUUUACACCCUCUUGUCAGCAACAACAGAGGAUUGAGCAUCA
B17: chr12:7729382:7729740:-|three_prime_utr|ENSG00000198178|control|control|control (ssRNA)
RNA: GGGAGUUCUACAGUCCGACGAUCAUCUACAUAUAAAUGAAAUAUUCUCCCUGGAAAUGUGUUUGGGUUGGCAUCCACCGUUGUAGAAAGCUAAAUUGAUUUUUUAAUUUAUGUGUAAGUUUUGUACAAGGAAUGCCCCUAAAACAACAGAGGAUUGAGCAUCA
B18: chrX:131089436:131089558:+|3pUTR|ENSG00000147256|unk|total|mutant (ssRNA)
RNA: B16 RNA with U39C, A40C, U49C, A50C, U71C, A72C, U83C, A84C
B19: ENSG00000136451:be:win_1601|3pUTR|ENSG00000136451|bound_else_gene|NA|bound_elsewhere_windowed (ssRNA)
RNA: GGGAGUUCUACAGUCCGACGAUCAAUAUUUACCAGCAACUUAACUUUUAGUUGAUUAAAGCAAAAAGUAAACCAUGAAAUUGGGAGAUUUUAUUACAUUAGUUAAUAAGAGUGUGGUAGCAUUUUUCUCCAAUUUGGCUGGGACAACAGAGGAUUGAGCAUCA
B20: chr4:185586528:185586629:-|3pUTR|ENSG00000154556|msi1|total|mutant (ssRNA)
RNA: GGGAGUUCUACAGUCCGACGAUCAUCCAUAUGAUAUGUUGUACAUUUUAUGGAAAUGUAACCGAAUCUCACACAUUAUUUUACCGAAACCGAGUACAGAAGCAUCACAAGUAUUAAAGUUGGUUUCCGCAAGGAUCCGGAUUACAACAGAGGAUUGAGCAUCA
B21: chr7:2728618:2728646:-|3pUTR|ENSG00000146535|msi1_unk|FALSE|overlapping (ssRNA)
RNA: GGGAGUUCUACAGUCCGACGAUCUUUAAUUUCACUGUUAAUCCUUAUUGUCUUUUUUAUUAAGAUGUUGGAAAAGCAGGAGGUAGUUGUGCCUCAAUUAUUGCAAAAAUGUAACAAUAAAGUUCCUCAAAAUAAGAUCUGUUCCAACAGAGGAUUGAGCAUCA
B22: chr4:168926953:168927063:+|3pUTR|ENSG00000129116|msi1_unk|total|mutant (ssRNA)
RNA: B15 RNA with U54C, A55C, U83C, A84C, U105C, A106C
B23: chr12:98549714:98549829:+|3pUTR|ENSG00000120802|unk|FALSE|unique (ssRNA)
RNA: GGGAGUUCUACAGUCCGACGAUCGAAGAUGUAUAUUUAGACCAGCACACAAUUUUGAUUUCAAUUAGCCUUAUUCUAAUAUUUAGCUUUUAGAUCUUUCAUACACAUUUUCACGUACUUUGCAAUUGAGACCAGAAAGACUUGCAACAGAGGAUUGAGCAUCA
B24: chr12:98549714:98549829:+|3pUTR|ENSG00000120802|unk|total|mutant (ssRNA)
RNA: B23 RNA with U37C, A38C, U65C, A66C, U83C, A84C, U90C, A91C
B25: chr4:185586528:185586629:-|3pUTR|ENSG00000154556|msi1|FALSE|unique (ssRNA)
RNA: B20 RNA with C61U, C62A, C83U, C84A, C89U, C90A, C126U, C127A, C136U, C137A

Numbering of substitutions follows the chain as printed. The full ranking holds about 5,800 sequences; the median of “enrichment r” is about 0.54, and the highest 2% start at about 16. For the sample, the highest values were picked, then their nearest neighbours and some sequences at random.

Chain of MSI1 full-length (Q61474 whole entry): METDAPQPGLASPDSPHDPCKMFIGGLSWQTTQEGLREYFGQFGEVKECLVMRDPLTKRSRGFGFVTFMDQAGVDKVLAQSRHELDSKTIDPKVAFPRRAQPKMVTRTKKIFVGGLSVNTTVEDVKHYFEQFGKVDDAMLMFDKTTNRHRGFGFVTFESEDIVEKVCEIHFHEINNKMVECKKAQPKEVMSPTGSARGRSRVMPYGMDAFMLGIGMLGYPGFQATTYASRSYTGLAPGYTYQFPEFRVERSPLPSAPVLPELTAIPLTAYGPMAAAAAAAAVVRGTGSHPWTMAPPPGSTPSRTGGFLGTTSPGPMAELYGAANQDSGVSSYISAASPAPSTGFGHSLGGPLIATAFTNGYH

The test concerns the target MSI1 full-length (mouse, UniProt Q61474 1-362). In words: nsRBNS (natural sequence RNA bind-n-seq); RBNS binding buffer (assumed for nsRBNS): 25 mM Tris pH 7.5, 150 mM KCl, 3 mM MgCl2, 0.01% Triton X-100, 500 ug/ml BSA, 20 U/ml SUPERase-In, 4 C; UNK is unkempt and MSI1 is Musashi-1; names of the RNAs are library labels; protein concentration not given here; high values mean tight binding.
As to B1, the binding signal was 0.827 enrichment R.

Turning to B2, the binding signal was 0.417 enrichment R.

In turn, B3 registered a binding signal of 0.372 enrichment R.

B4: the binding signal stood at 1.24 enrichment R.

B5 showed a binding signal of 0.532 enrichment R.

As for B6, the binding signal stood at 0.389 enrichment R.

Consider B7, for which the binding signal worked out at 0.699 enrichment R.

For B8, the binding signal came to 5.86 enrichment R.

For B9, the binding signal worked out at 0.316 enrichment R.

Regarding B10, the binding signal is 0.338 enrichment R.

Consider B11, for which the binding signal was 0.497 enrichment R.

In turn, B12 returned a binding signal of 0.205 enrichment R.

In the case of B13, the binding signal is 0.282 enrichment R.

Turning to B14, the binding signal is 4.98 enrichment R.

B15 displayed a binding signal of 20 enrichment R.

Molecule B16 had a binding signal of 20.8 enrichment R.

The molecule B17 displayed a binding signal of 0.681 enrichment R.

In turn, B18 showed a binding signal of 0.224 enrichment R.

The molecule B19 showed a binding signal of 1.37 enrichment R.

Turning to B20, the binding signal was 0.725 enrichment R.

B21: the binding signal was found to be 0.334 enrichment R.

Regarding B22, the binding signal was 0.747 enrichment R.

In turn, B23 yielded a binding signal of 23.7 enrichment R.

Molecule B24 showed a binding signal of 0.832 enrichment R.

The molecule B25 showed a binding signal of 34.5 enrichment R.
